{"source": "PubChem BioAssay (NCATS)", "key": {"[1]": {"biological_target": "Nuclear receptor subfamily 1 group I member 2 (Rattus norvegicus) (UniProt Q9R1A7)", "sequence (Q9R1A7 whole entry, looked up)": "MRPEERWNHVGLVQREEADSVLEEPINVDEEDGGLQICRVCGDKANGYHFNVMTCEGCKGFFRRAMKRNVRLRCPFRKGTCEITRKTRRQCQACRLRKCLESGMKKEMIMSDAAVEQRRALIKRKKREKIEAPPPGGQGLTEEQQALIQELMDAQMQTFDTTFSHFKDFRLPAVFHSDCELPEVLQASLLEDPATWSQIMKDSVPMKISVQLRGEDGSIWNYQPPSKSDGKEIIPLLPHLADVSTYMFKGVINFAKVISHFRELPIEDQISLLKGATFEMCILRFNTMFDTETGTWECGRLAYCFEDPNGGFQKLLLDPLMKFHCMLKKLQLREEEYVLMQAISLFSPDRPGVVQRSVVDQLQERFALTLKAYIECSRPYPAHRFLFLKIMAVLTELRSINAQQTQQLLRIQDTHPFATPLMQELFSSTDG", "assay": "qHTS assay for small molecule activators of the rat pregnane X receptor (rPXR) signaling pathway (AID 651751; call rule not given here; on all read-outs here: 0% is about no effect)", "conditions": "rPXR reporter cells, luciferase (One-Glo), 24 h"}, "[2]": {"assay": "qHTS assay for small molecule activators of the human pregnane X receptor (PXR) signaling pathway (AID 720659; call rule not given here; on all read-outs here: 0% is about no effect)", "conditions": "DPX-2 HepG2 CYP3A4-luciferase, 24 h; series mostly up to 92.3 µM"}, "[3]": {"assay": "Drug repurposing screens with cells derived from glioblastoma tumor samples (AID 1345199); further: potency means the concentration at half of the fitted maximal effect; on activity, negative = cell killing: on the % scale 0 is the no-effect control and ±100 the full control effect; on all read-outs here: nearly all actives have a fitted effect of over 40% in size", "conditions": "GBM patient neurospheres viability, ATP luminescence, 48 h", "outline": "(§1)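 Four patient lines of CD133+ GBM neurospheres were screened at several concentrations; hits were retested in those lines plus three slower-growing GBM lines, using 48-hour treatment and ATP-based viability.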"}, "[4]": {"tested_on": "astro", "assay": "Drug repurposing screens with cells derived from glioblastoma tumor samples (AID 1345199)", "conditions": "viability, ATP luminescence, 48 h; series mostly up to 45.9 µM", "outline": "as §1"}, "[5]": {"assay": "qHTS assay to identify inhibitors of the type 1 interferon - major histocompatibility complex class I in skeletal muscle: Counter screen cell viability and HiBit confirmation (AID 1347412)", "conditions": "iHSKM muscle cells + IFN-b, HiBiT or CellTiter-Glo, 24 h; for activity change, negative = inhibition: Viability, at 45.9 µM (top of the series)", "outline": "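Human myoblast knock-in line, 4.0 ng/ml IFN-beta stimulation, 24 h compound treatment. Endpoints: HiBiT lytic luminescence (HLA-B level) and CellTiter Glo (ATP). Dosing 12 concentrations, 3-fold steps, 46 uM highest final.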"}, "[6]": {"conditions": "at 45.9 µM (top of the series), tumour line B"}, "[7]": {"conditions": "at 45.9 µM (top of the series), tumour line D"}, "[8]": {"conditions": "at 46 µM (top of the series), tumour line A"}, "[9]": {"conditions": "at 46.1 µM (top of the series), tumour line C"}}, "note": "Where “and” joins values, the source holds several entries; their conditions need not be identical. Equal values may be shown once. A number with no mark means an inactive call. Records with an inconclusive call do not appear. Calls of active or inactive are those of the source. Unless noted, the call rests on the fitted dose curve; in most records, active means well fitted curve in the direction sought with a large enough effect; inconclusive means small, poorly fitted or top-dose-only effect, or another doubt; inactive means no such curve, though single readings can be large; an effect the other way counts as inactive or inconclusive. Wherever Potency is given: potency means the concentration at half of the fitted maximal effect. Wherever activity change, negative = inhibition is given: nearly all actives have a fitted effect of over 60% in size. Wherever activity change, negative = inhibition is given: on the % scale 0 is the no-effect control and ±100 the full control effect.", "data": [{"smiles": "CN1CCC[C@H]1c1cccnc1", "values": [{"measurement": "max response", "setting": "[1]", "result": "4.53% and 0.248%"}, {"measurement": "outcome", "setting": "[2]", "result": "inactive"}]}, {"smiles": "CCCCC[C@H](O)/C=C/[C@@H]1[C@@H](C/C=C\\CCCC(=O)O)[C@@H](O)C[C@H]1O", "values": [{"measurement": "activity, negative = cell killing", "setting": "[3]; at 20 µM (top of the series), tumour line C", "result": -5.83, "unit": "%"}, {"measurement": "activity, negative = cell killing", "setting": "[3]; at 21.2 µM (top of the series), tumour line B", "result": 0.321, "unit": "%"}, {"measurement": "activity, negative = cell killing", "setting": "[3]; at 21.2 µM (top of the series), tumour line D", "result": -15.4, "unit": "%"}, {"measurement": "activity, negative = cell killing", "setting": "[3]; [6]", "result": 1.47, "unit": "%"}, {"measurement": "activity, negative = cell killing", "setting": "[3]; [7]", "result": -6.45, "unit": "%"}, {"measurement": "activity, negative = cell killing", "setting": "[3]; [8]", "result": -9.88, "unit": "%"}, {"measurement": "activity, negative = cell killing", "setting": "[3]; [9]", "result": -1.95, "unit": "%"}]}, {"smiles": "CC(=O)[C@]1(O)Cc2c(O)c3c(c(O)c2[C@@H](O[C@H]2C[C@H](N)[C@H](O)[C@H](C)O2)C1)C(=O)c1c(O)cccc1C3=O", "values": [{"measurement": "Potency", "setting": "[4]", "result": "501 nM (active) and 562 nM (active)"}]}, {"smiles": "CC[C@H]1OC(=O)[C@H](C)[C@@H](O[C@H]2C[C@@](C)(OC)[C@@H](O)[C@H](C)O2)[C@H](C)[C@@H](O[C@@H]2O[C@H](C)C[C@H](N(C)C)[C@H]2O)[C@](C)(O)C[C@@H](C)C(=O)[C@H](C)[C@@H](O)[C@]1(C)O", "values": [{"measurement": "activity, negative = cell killing", "setting": "[3]; [6]", "result": "-22.6% and -12%"}, {"measurement": "activity, negative = cell killing", "setting": "[3]; [7]", "result": "-9.85% and -27.5%"}, {"measurement": "activity, negative = cell killing", "setting": "[3]; [9]", "result": "-1.15% and -24.2%"}, {"measurement": "Potency", "setting": "[4]", "result": "inactive"}]}, {"smiles": "O=C(NOCC1CC1)c1cc(Br)c(F)c(F)c1Nc1ccc(I)cc1Cl", "values": [{"measurement": "activity change, negative = inhibition", "setting": "[5]", "result": -18.5, "unit": "%"}]}, {"smiles": "Oc1ccccc1O", "values": [{"measurement": "max response", "setting": "[1]", "result": 2.32, "unit": "%"}, {"measurement": "outcome", "setting": "[2]", "result": "inactive"}]}, {"smiles": "CO/N=C(\\C(=O)N[C@@H]1C(=O)N2C(C(=O)O)=C(COC(C)=O)CS[C@H]12)c1csc(N)n1", "note": "(stereo in doubt)", "values": [{"measurement": "activity, negative = cell killing", "setting": "[3]; [6]", "result": -12.2, "unit": "%"}, {"measurement": "activity, negative = cell killing", "setting": "[3]; [7]", "result": 9.74, "unit": "%"}, {"measurement": "activity, negative = cell killing", "setting": "[3]; [8]", "result": -20.5, "unit": "%"}, {"measurement": "activity, negative = cell killing", "setting": "[3]; [9]", "result": -2.27, "unit": "%"}, {"measurement": "Potency", "setting": "[4]", "result": "inactive"}]}, {"smiles": "CN(C)CCC(c1ccc(Cl)cc1)c1ccccn1", "note": "(stereo unspecified)", "values": [{"measurement": "max response", "setting": "[1]", "result": 3.17, "unit": "%"}, {"measurement": "outcome", "setting": "[2]", "result": "inactive"}]}, {"smiles": "CN1[C@@H](CC(=O)c2ccccc2)CCC[C@H]1C[C@H](O)c1ccccc1", "values": [{"measurement": "activity, negative = cell killing", "setting": "[3]; [6]", "result": -7.77, "unit": "%"}, {"measurement": "activity, negative = cell killing", "setting": "[3]; [7]", "result": -23.7, "unit": "%"}, {"measurement": "activity, negative = cell killing", "setting": "[3]; [9]", "result": 11.9, "unit": "%"}, {"measurement": "Potency", "setting": "[3]; tumour line A", "result": "10 µM (active)"}, {"measurement": "Potency", "setting": "[4]", "result": "inactive"}]}, {"smiles": "COc1ccc(/C=C2\\COc3ccc(C)cc3C2=O)cc1O", "values": [{"measurement": "Potency", "setting": "[5]; HiBiT", "result": "14 µM (active)"}, {"measurement": "activity change, negative = inhibition", "setting": "[5]", "result": -21.6, "unit": "%"}]}, {"smiles": "O=C(O)COc1ccc(C(=O)c2cccs2)c(Cl)c1Cl", "values": [{"measurement": "activity, negative = cell killing", "setting": "[3]; [6]", "result": "-12.4% and -10%"}, {"measurement": "activity, negative = cell killing", "setting": "[3]; [7]", "result": "-10.2% and 1.54%"}, {"measurement": "activity, negative = cell killing", "setting": "[3]; [8]", "result": "-22.1% and -29.6%"}, {"measurement": "activity, negative = cell killing", "setting": "[3]; [9]", "result": "-20.3% and -8.25%"}, {"measurement": "Potency", "setting": "[4]", "result": "inactive"}]}, {"smiles": "C[N+](C)(C)CCOP(=O)(O)OP(=O)([O-])OC[C@H]1O[C@@H](n2ccc(N)nc2=O)[C@H](O)[C@@H]1O", "values": [{"measurement": "activity, negative = cell killing", "setting": "[3]; [6]", "result": "-6.25% and -7.43%"}, {"measurement": "activity, negative = cell killing", "setting": "[3]; [7]", "result": "-2.69% and -5.13%"}, {"measurement": "activity, negative = cell killing", "setting": "[3]; [8]", "result": -13.9, "unit": "%"}, {"measurement": "activity, negative = cell killing", "setting": "[3]; [9]", "result": "-5.84% and 8.06%"}, {"measurement": "Potency", "setting": "[4]", "result": "inactive"}]}]}
